Out of some 71,000 compounds screened, about 1,800 (2.5%) were called active. Entries that show only a call come without a potency. Roughly 26% stayed inconclusive and do not appear here. The sample holds actives, similar compounds and a random draw of the others, so the mix is not that of the screen. Unmarked numbers belong to inactive results. Calls come from the whole dose curve; as a rule, active = well fitted activation curve with a large enough effect in the signal ratio, with a control signal flat (not every such curve was filed as active); inconclusive = small, poorly fitted or top-dose-only effect, or effect the other way, or a change in a side signal; inactive = flat fitted curve, though single readings scatter; the % refers to the signal ratio.
Experiment: Cell signaling CRE-BLA (Fsk stim)
Conditions: CHO CRE-bla reporter (cAMP response element driving beta-lactamase), forskolin EC10, beta-lactamase ratio; series mostly up to 38.2 µM
Summary of the method: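 AC50 values, positive or negative, reflect shifts in EC10 NKH 477-induced CRE-bla reporter activity in CHO cells. Incubation lasted 3 h at 37 °C before CCF4 substrate (2 h, room temperature) and ratiometric 460/530 nm reading.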
Potency is the fitted concentration of half-maximal effect.

SMILES | Potency | activity change, negative = inhibition
CCOC(=O)C1CCN(c2ncnc3c2oc2ccc(Br)cc23)CC1 | 2.51 µM (active) | 
COC(=O)CCCCCN1C(=O)NC(c2ccc(-c3ccccc3)cc2)C(C(=O)OCc2ccccc2)=C1C (stereo not drawn) | inactive | 
O=C(CCN1C(=O)c2ccccc2C1=O)Nc1ccncc1 | inactive | 
Cc1nc(N2CCCC2C(=O)O)c2oc3ccccc3c2n1 (stereo not drawn) | inactive | 
COC(=O)C1(Cc2ccccc2)C=C2C(=C(C)C(=O)C2C)CN1 (stereo not drawn) | inactive | 
CCOCC(=O)Nc1sc2c(c1C(=O)OCC)CCCC2 | 10 µM (active) | 
CC(=O)c1cccc(NC(=O)c2ccncc2)c1 | inactive | 
CCc1nc(N2CCN(c3nc(C)cc(C)n3)CC2)c2oc3ccccc3c2n1 | inactive | 
COc1ccc(-c2nc(-c3ccccc3)no2)c(OC)c1 | inactive | 
COC(=O)c1sc(NC(=O)c2csc3c2CCCC3)nc1C | inactive | 
COc1cc(-c2nc(-c3ccncc3)no2)cc(OC)c1OC | inactive | 
CC(=O)N1CC2(C)CN(C(C)=O)CC(C)(C1)C2=O | inactive | 
CCOC(=O)c1sc(NC(=O)CCN2CCOCC2)c(C(=O)OCC)c1C | inactive | 
CCc1nnc(NC(=O)c2cccs2)s1 | inactive | 
CCCCC(CC)CN (stereo not drawn) | inactive | 
C[C@@H](Nc1nc(-c2ccccc2)nc2c1oc1ccccc12)C(=O)O | inactive | 
CCCCCCCCCCCC(=O)O | inactive | 
COc1ccc(C(=O)NCc2cn3ccccc3n2)cc1 | inactive | 
Cc1cc(C)c2nc(N3CCCC3)c(C#N)cc2c1 | 10 µM (active) | 
C=CCn1c(SCC(=O)Nc2nc3ccccc3s2)nnc1-c1ccccc1O | inactive | 
CSc1ncccc1C(=O)OCC(=O)N1CCOCC1 | inactive | 
CCCC(Cl)CCCC(Cl)CCC(Cl)CCC(Cl)CCC(Cl)CCCC(Cl)CCC (stereo not drawn) | inactive | 

SMILES | Potency | activity change, negative = inhibition
C/C=C/C=C/C(=O)O | inactive | 
CCOc1ncccc1C(=O)OCc1cn2cc(Cl)ccc2n1 | 10 µM (active) | 
Cc1nnc2sc(-c3ccco3)nn12 | inactive | 
COc1ccc(OCc2ccc(-c3nc4ccccc4c(=O)n3N)o2)cc1 | inactive | 
O=C(Cl)c1ccccc1[N+](=O)[O-] | inactive | 
CC(=O)Oc1cccc(N2C(=O)C3CC=C(Cl)CC3C2=O)c1 (stereo not drawn) | inactive | 
O=C(O)Cc1ccc(NC(=O)c2cccs2)cc1 | inactive | 
CCOc1cc2[nH]c(=S)n(CCCN3CCCC3=O)c(=O)c2cc1OCC | inactive | 
COC(=O)c1ccc(Oc2nc(Nc3ccc(F)cc3)nc(N3CCCC3)n2)cc1 | 3.16 µM (active) | 
CCCCN(C)C(=O)c1ccc2c(c1)N(CC)C(=O)c1ccccc1S2(=O)=O | inactive | 
Cn1c(=O)[nH]c(=O)c2c1nc(Br)n2CCCCSc1nc2ccccc2o1 | 2.51 µM (active) | 
O=C(Cl)c1ccc([N+](=O)[O-])cc1 | inactive | 
CC(=O)Nc1ccc(S(=O)(=O)Nc2ccc(N3CCOCC3)c(F)c2)cc1 | inactive | 
COC(CCN(C)C)(c1ccccc1)c1ccccc1 |  | -22.8% [at 7.6 µM]
C=CCNC(=O)C1CC=CCC1C(=O)O (stereo not drawn) | inactive | 
O=C(Nc1cccc(Cl)c1)OCc1ccccn1 | inactive | 
Nc1nc(SCCOc2ccccc2)n[nH]1 | inactive | 
C=CCn1c(C(C)NC(=O)CC)nc2ccccc21 (stereo not drawn) | inactive | 
NS(=O)(=O)c1ccc(NS(=O)(=O)/C=C/c2ccccc2)cc1 | inactive | 
CC1C(c2ccccc2)=[N+]([O-])C2(CCCC2)N1O (stereo not drawn) | inactive | 
CCOc1ccccc1/C=c1\sc2nc(-c3ccco3)nn2c1=O | inactive | 
COCCOC(=O)C1=C(C)NC(=O)NC1c1ccc(Cl)cc1 (stereo not drawn) | inactive | 

SMILES | Potency | activity change, negative = inhibition
COC(=O)Nc1nc2ccc(Sc3ccccc3)cc2[nH]1 | 2.51 µM (active) | 
C[N+](C)(CCCCCC[N+](C)(C)CCCN1C(=O)c2cccc3cccc(c23)C1=O)CCCN1C(=O)c2cccc3cccc(c23)C1=O | inactive | 
COC(=O)[C@@]1(Cc2ccccc2)[C@H]2c3cc(C(=O)N(C)C)n(CCSCCO)c3C[C@H]2CN1C(=O)c1ccccc1 | inactive | 
CC(NC(=O)Nc1ccccc1)c1ccccc1 (stereo not drawn) | inactive | 
COc1ccccc1CCn1c(=O)c(-c2cn(C)c3ccccc23)nc2cncnc21 | 0.398 µM (active) | 
CSc1nnc2c(n1)OC(c1cn(C)c3ccccc13)N(C(C)=O)c1ccccc1-2 (stereo not drawn) |  | 2.27% [at 7.6 µM]
CCCCCCN(C(=O)CCCCCN1C(=O)NC(c2ccc(C(F)(F)F)cc2)C(C(=O)OCc2ccccc2)=C1C)C(C(=O)NCCCC)c1ccc(OCC(=O)OC)c(C(=O)OC)c1 (stereo not drawn) | inactive | 
CCC[C@@H]1C[C@@]1(CCC)C(NC(=O)c1ccc(-c2ccccc2)cc1)c1cccc(Cl)c1 (stereo partly drawn) | inactive | 
CCCSc1nc2c(c(=O)n(C)c(=O)n2C)n1Cc1ccc(C)cc1 | inactive | 
Cn1c(=O)[nH]c(=O)c2c1nc(N1CCCCCC1)n2CC(=O)c1ccccc1 | inactive | 
COc1cccc(Cn2c(=O)c(-c3ccccc3)nc3cnc(OC)nc32)c1 | 10 µM (active) | 
Cc1nc(SCC(=O)Nc2cc(C)on2)c2c(C)c(C)sc2n1 | 0.316 µM (active) | 
O=C(Nc1cccc(F)c1)c1ccc(S(=O)(=O)N2CCCC2)cc1 | inactive | 
COc1ccccc1N1CCN(C[C@@H]2CN3C(=O)N(C)c4ccccc4C3=N2)CC1 | inactive | 
COC(=O)c1c(NC(=O)CSc2nncs2)sc2c1CCCCC2 | 6.31 µM (active) | 
CCn1cc(C(=O)NCc2ccc3c(c2)OCO3)c2cc(OC)c(OC)cc2c1=O | 2 µM (active) | 
CCOC(=O)/C=c1\s/c(=C\c2ccccc2OC)c(=O)n1CC(=O)N1CCOCC1 | 2.51 µM (active) | 
CC(=O)N1CCC(C(=O)Nc2nc(-c3ccccc3)ns2)CC1 | 10 µM (active) | 
COC(=O)c1ccc(CSc2nc3ccccc3c(=O)n2-c2cccc(OC)c2)o1 | 5.01 µM (active) | 
CC(=O)Nc1ccc(S(=O)(=O)N2CCSCC2)cc1 | inactive | 
CC1CCN(c2nc3c(c(=O)[nH]c(=O)n3C)n2CCCc2ccccc2)CC1 | inactive | 
CCOC(=O)N1CCN(C(=O)C2CCN(c3ncnc4c3sc3cccc(F)c34)CC2)CC1 | inactive | 

SMILES | Potency | activity change, negative = inhibition
COCCn1c(=O)c(CCc2ccccc2)nc2cncnc21 | inactive | 
Cc1nc2cnc(N3CCN(C)CC3)nc2n(C[C@H]2CCCO2)c1=O | inactive | 
CCOc1cccc(-n2nnnc2-c2ccc(OC)cc2)c1 | 12.6 µM (active) | 
CC(=O)Nc1ccc(-c2nn3c(C)nnc3s2)cc1C | inactive | 
CCOC(=O)C1CCN(C(=O)c2oc3ccc(S(=O)(=O)N4CCCCCC4)cc3c2C)CC1 | inactive | 
C=CCc1cccc2cc(C(=O)OCC)c(=O)oc12 | inactive | 
C/C=C1\C(=O)C[C@@H]2[C@@H]3CCC4=CC(=O)CC[C@@]4(C)[C@H]3CC[C@@]12C | inactive | 
CC(=O)Nc1nc(C)c(Cc2ccccc2)c(=O)[nH]1 | inactive | 
CCc1c(C)nc2cc(-c3cccs3)[nH]n2c1=O | inactive | 
C=CCOC(=O)COCCC(C)C | inactive | 
CCOC(=O)c1cc(-c2nnc(-c3cc(OC)c(OC)c(OC)c3)o2)c(C)nc1C | inactive | 
C1CCC2OC2C1 (stereo not drawn) | inactive | 
Cc1nc2cnc(N3CCN(C)CC3)nc2n(CCC#N)c1=O | inactive | 
O=C(O)c1nccnc1C(=O)Nc1ccc(Br)cn1 | inactive | 
O=C(OCc1nnc(-c2ccccc2)o1)c1ccc2c(c1)C(=O)N(CCc1ccccc1)C2=O | inactive | 
COC(=O)C1(C)C=CC2(CCCCC2)N1C(C)=O (stereo not drawn) | inactive | 
O=C(O)c1c(Br)c(Br)c(Br)c(Br)c1C1c2ccc(O)cc2Oc2cc(O)ccc21 |  | 4.42% [at 7.6 µM]
O=C(O)CCSc1nnc(-c2ccccc2)n1-c1ccccc1 |  | 13.7% [at 7.6 µM]
CCN(CC)CCN1C(=O)C(=O)/C(=C(/O)c2ccccc2)C1c1ccccc1F (stereo not drawn) | inactive | 
COc1ccc(-n2c(C)nc3c(cnn3-c3ccccc3)c2=O)cc1 | inactive | 
CCn1c(=N)c(S(=O)(=O)c2ccc(F)cc2)cc2c(=O)n3ccccc3nc21 | 2 µM (active) | 
COC(=O)C(C)Sc1nc2c(c(=O)n(C)c(=O)n2C)n1Cc1cccc(C)c1 (stereo not drawn) | inactive | 

— PubChem BioAssay AID662 (National Center for Advancing Translational Sciences (NCATS), 2007)
